# Calls of active or inactive are those of the source. Rule for the calls: active = hit-call score of the fitted dose curve at least 0.9, where 1 is the maximum; inactive = score below 0.9.
# How the values were obtained:
# Conditions in all cases: mRNA level, 48 h; actives raise or lower the signal
# [1] = read-out: Tumor necrosis factor receptor superfamily member 6 (Homo sapiens) (UniProt P25445); assay: LTEA_HepaRG_FAS: Life Technologies and Expression Analysis (LTEA) Assay for Fas cell surface death receptor (FAS) using HepaRG (AID 2283447)
# Outline: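 Differentiated HepaRG cells in serum-free induction medium were exposed 48 h to 8 half-log concentrations up to 100 uM in 0.5% DMSO, in duplicate. FAS mRNA was measured by qRT-PCR normalised to ACTB, GAPDH and POLR2A; bidirectional fit versus DMSO.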
# [2] = read-out: Fatty acid synthase (Homo sapiens) (UniProt P49327); assay: LTEA_HepaRG_FASN: Life Technologies and Expression Analysis (LTEA) Assay for Fatty Acid Synthase (FASN) using HepaRG (AID 2283448)
# Outline: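 Differentiated human HepaRG cells were exposed for 48 h in serum-free induction medium to eight half-log concentrations up to 100 uM in 0.5% DMSO, in duplicate. FASN mRNA was quantified by TaqMan qRT-PCR, normalized to ACTB/GAPDH/POLR2A, and fitted bidirectionally against DMSO.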
# [3] = read-out: Cyclin D2 (CCND2), CCND2 (gene 894); assay: LTEA_HepaRG_CCND2: Life Technologies and Expression Analysis (LTEA) Assay for Cyclin D2 (CCND2) using HepaRG (AID 2283449);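 note: CCND2 transcript measured by TaqMan qRT-PCR and normalised to three housekeeping genes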
# Outline: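 Chemicals in 0.5% DMSO, eight half-log concentrations from 100 uM top, were applied in duplicate for 48 h to human HepaRG cells in serum-free induction medium. CCND2 mRNA by TaqMan qRT-PCR, normalised to ACTB/GAPDH/POLR2A; bidirectional fit versus DMSO.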
# [4] = read-out: Cyclin Dependent Kinase Inhibitor 1A (CDKN1A), CDKN1A (gene 1026); assay: LTEA_HepaRG_CDKN1A: Life Technologies and Expression Analysis (LTEA) Assay for Cyclin Dependent Kinase Inhibitor 1A (CDKN1A) using HepaRG (AID 2283450)
# Outline: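 Read-out is CDKN1A mRNA by TaqMan qRT-PCR, normalized to three housekeeping genes and fitted in both directions against the DMSO baseline. Human HepaRG cells were treated 48 h with test chemicals up to 100 uM in half-log steps, 0.5% DMSO.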
# [5] = read-out: Cyclin D1 (CCND1), CCND1 (gene 595); assay: LTEA_HepaRG_CCND1: Life Technologies and Expression Analysis (LTEA) Assay for Cyclin D1 (CCND1) using HepaRG (AID 2283451)
# Outline: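 HepaRG plated 48 h, medium switched to serum-free induction medium, chemicals added in duplicate (top 100 uM, half-log steps, 0.5% DMSO) for 48 h, cells lysed, RNA measured by TaqMan qRT-PCR.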
# [6] = read-out: catalase (CAT), CAT (gene 847); assay: LTEA_HepaRG_CAT: Life Technologies and Expression Analysis (LTEA) Assay for catalase (CAT) using HepaRG (AID 2283452);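 for AC50: TaqMan qRT-PCR signal normalized to ACTB GAPDH and POLR2A housekeeping genes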
# Outline: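 HepaRG cells in serum-free induction medium, 0.5% DMSO vehicle, exposed 48 h in duplicate over 8 half-log concentrations from 100 uM. CAT mRNA measured by qRT-PCR, normalized to ACTB, GAPDH, POLR2A; bidirectional fit versus DMSO.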
# [7] = read-out: flavin-containing dimethylaniline monooxygenases 3 (FMO3), FMO3 (gene 2328); assay: LTEA_HepaRG_FMO3: Life Technologies and Expression Analysis (LTEA) Assay for flavin-containing dimethylaniline monooxygenases 3 (FMO3) using HepaRG (AID 2283453)
# Outline: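 HepaRG, 48 h exposure, 8-pt half-log series from 100 uM, 0.5% DMSO vehicle, duplicates; FMO3 transcript by Fluidigm TaqMan qRT-PCR, housekeeping-normalized; gain/loss fit vs DMSO.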
# [8] = read-out: Cytochrome P450 (CYP1A1), CYP1A1 (gene 1543); assay: LTEA_HepaRG_CYP1A1: Life Technologies and Expression Analysis (LTEA) Assay for Cytochrome P450 (CYP1A1) using HepaRG (AID 2283454)
# Outline: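 HepaRG, 48 h post-plating switched to serum-free induction medium; 8-pt conc-response (top 100 uM, half-log, 0.5% DMSO), duplicates, 48 h. Lysis in RLT, TaqMan qRT-PCR for CYP1A1; gain or loss vs DMSO.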
# [9] = read-out: CFLAR gene, CFLAR (gene 8837); assay: LTEA_HepaRG_CFLAR: Life Technologies and Expression Analysis (LTEA) Assay for CFLAR gene using HepaRG (AID 2283455)
# Outline: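 Differentiated HepaRG cells in serum-free induction medium were exposed 48 h in duplicate to eight half-log concentrations up to 100 uM in 0.5% DMSO; mRNA measured by TaqMan qRT-PCR, normalized to ACTB, GAPDH, POLR2A; bidirectional fitting versus DMSO.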
# [10] = read-out: Forkhead box O1 (FOXO1), FOXO1 (gene 2308); assay: LTEA_HepaRG_FOXO1: Life Technologies and Expression Analysis (LTEA) Assay for Forkhead box O1 (FOXO1) using HepaRG (AID 2283456)
# Outline: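 Differentiated HepaRG cells, in serum-free induction medium with 0.5% DMSO, exposed 48 h in duplicate to 8-point half-log series from 100 uM. FOXO1 mRNA measured by TaqMan qRT-PCR, normalized to ACTB, GAPDH, POLR2A; bidirectional fit versus DMSO.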
# [11] = read-out: growth arrest and DNA damage 45 (GADD45A), GADD45A (gene 1647); assay: LTEA_HepaRG_GADD45A: Life Technologies and Expression Analysis (LTEA) Assay for growth arrest and DNA damage 45 (GADD45A) using HepaRG (AID 2283458)
# Outline: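 Differentiated HepaRG cells were exposed in duplicate for 48 h in serum-free induction medium to 8-point half-log concentrations up to 100 uM in 0.5% DMSO. GADD45A mRNA was measured by TaqMan qRT-PCR, normalized to ACTB, GAPDH and POLR2A, with bidirectional fitting versus DMSO.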
# [12] = read-out: Forkhead box O3 (FOXO3), FOXO3 (gene 2309); assay: LTEA_HepaRG_FOXO3: Life Technologies and Expression Analysis (LTEA) Assay for Forkhead box O3 (FOXO3) using HepaRG (AID 2283459)
# Outline: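 Differentiated human HepaRG cells, 48 h post-plating, exposed in duplicate for 48 h in serum-free induction medium; 8-point half-log series from 100 uM in 0.5% DMSO. FOXO3 mRNA by TaqMan qRT-PCR, normalized to ACTB/GAPDH/POLR2A; bidirectional fit versus DMSO.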
# [13] = read-out: ABC Transporter (ABCB1), ABCB1 (gene 5243); assay: LTEA_HepaRG_ABCB1: Life Technologies and Expression Analysis (LTEA) Assay for ABC Transporter (ABCB1) using HepaRG (AID 2283460)
# Outline: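 HepaRG cells exposed in duplicate for 48 h in serum-free induction medium to eight half-log concentrations up to 100 uM in 0.5% DMSO. ABCB1 mRNA quantified by qRT-PCR, normalised to ACTB, GAPDH and POLR2A; fitted bidirectionally versus DMSO.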
# [14] = read-out: growth arrest and DNA damage 45 (GADD45B), GADD45B (gene 4616); assay: LTEA_HepaRG_GADD45B: Life Technologies and Expression Analysis (LTEA) Assay for growth arrest and DNA damage 45 (GADD45B) using HepaRG (AID 2283461)
# Outline: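 HepaRG, ~100,000 cells/well, 48 h plating; serum-free induction medium; cpd 100 uM top, half-log x8, 0.5% DMSO, duplicate, 48 h; lysis in RLT, RNA isolation, qRT-PCR; norm ACTB/GAPDH/POLR2A; bidirectional fit vs DMSO.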
# [15] = read-out: ABC Transporter (ABCC3), ABCC3 (gene 8714); assay: LTEA_HepaRG_ABCC3: Life Technologies and Expression Analysis (LTEA) Assay for ABC Transporter (ABCC3) using HepaRG (AID 2283462)
# Outline: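 Human HepaRG, 48 h dosing, 8-pt half-log series from 100 uM, 0.5% DMSO vehicle, duplicates. ABCC3 mRNA by TaqMan qRT-PCR, housekeeping-normalized; bidirectional curve fit vs DMSO.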
# [16] = read-out: ABC Transporter (ABCB11), ABCB11 (gene 8647); assay: LTEA_HepaRG_ABCB11: Life Technologies and Expression Analysis (LTEA) Assay for ABC Transporter (ABCB11) using HepaRG (AID 2283463)
# Outline: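 Differentiated human HepaRG cells in serum-free induction medium, dosed in duplicate for 48 h. Eight-point half-log series from 100 uM in 0.5% DMSO; ABCB11 mRNA by qRT-PCR, normalized to ACTB, GAPDH, POLR2A, fitted bidirectionally versus DMSO.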
# [17] = read-out: ABC Transporter (ABCC2), ABCC2 (gene 1244); assay: LTEA_HepaRG_ABCC2: Life Technologies and Expression Analysis (LTEA) Assay for ABC Transporter (ABCC2) using HepaRG (AID 2283464)
# Outline: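 HepaRG, 48 h post-plating; serum-free induction medium; cpd 8-pt, 100 uM top, half-log, 0.5% DMSO, duplicate, 48 h. Readout: ABCC2 mRNA by qRT-PCR, norm. ACTB/GAPDH/POLR2A. Bidirectional fit vs DMSO baseline.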
# Fatty acid synthase (Homo sapiens), sequence (P49327 whole entry, looked up): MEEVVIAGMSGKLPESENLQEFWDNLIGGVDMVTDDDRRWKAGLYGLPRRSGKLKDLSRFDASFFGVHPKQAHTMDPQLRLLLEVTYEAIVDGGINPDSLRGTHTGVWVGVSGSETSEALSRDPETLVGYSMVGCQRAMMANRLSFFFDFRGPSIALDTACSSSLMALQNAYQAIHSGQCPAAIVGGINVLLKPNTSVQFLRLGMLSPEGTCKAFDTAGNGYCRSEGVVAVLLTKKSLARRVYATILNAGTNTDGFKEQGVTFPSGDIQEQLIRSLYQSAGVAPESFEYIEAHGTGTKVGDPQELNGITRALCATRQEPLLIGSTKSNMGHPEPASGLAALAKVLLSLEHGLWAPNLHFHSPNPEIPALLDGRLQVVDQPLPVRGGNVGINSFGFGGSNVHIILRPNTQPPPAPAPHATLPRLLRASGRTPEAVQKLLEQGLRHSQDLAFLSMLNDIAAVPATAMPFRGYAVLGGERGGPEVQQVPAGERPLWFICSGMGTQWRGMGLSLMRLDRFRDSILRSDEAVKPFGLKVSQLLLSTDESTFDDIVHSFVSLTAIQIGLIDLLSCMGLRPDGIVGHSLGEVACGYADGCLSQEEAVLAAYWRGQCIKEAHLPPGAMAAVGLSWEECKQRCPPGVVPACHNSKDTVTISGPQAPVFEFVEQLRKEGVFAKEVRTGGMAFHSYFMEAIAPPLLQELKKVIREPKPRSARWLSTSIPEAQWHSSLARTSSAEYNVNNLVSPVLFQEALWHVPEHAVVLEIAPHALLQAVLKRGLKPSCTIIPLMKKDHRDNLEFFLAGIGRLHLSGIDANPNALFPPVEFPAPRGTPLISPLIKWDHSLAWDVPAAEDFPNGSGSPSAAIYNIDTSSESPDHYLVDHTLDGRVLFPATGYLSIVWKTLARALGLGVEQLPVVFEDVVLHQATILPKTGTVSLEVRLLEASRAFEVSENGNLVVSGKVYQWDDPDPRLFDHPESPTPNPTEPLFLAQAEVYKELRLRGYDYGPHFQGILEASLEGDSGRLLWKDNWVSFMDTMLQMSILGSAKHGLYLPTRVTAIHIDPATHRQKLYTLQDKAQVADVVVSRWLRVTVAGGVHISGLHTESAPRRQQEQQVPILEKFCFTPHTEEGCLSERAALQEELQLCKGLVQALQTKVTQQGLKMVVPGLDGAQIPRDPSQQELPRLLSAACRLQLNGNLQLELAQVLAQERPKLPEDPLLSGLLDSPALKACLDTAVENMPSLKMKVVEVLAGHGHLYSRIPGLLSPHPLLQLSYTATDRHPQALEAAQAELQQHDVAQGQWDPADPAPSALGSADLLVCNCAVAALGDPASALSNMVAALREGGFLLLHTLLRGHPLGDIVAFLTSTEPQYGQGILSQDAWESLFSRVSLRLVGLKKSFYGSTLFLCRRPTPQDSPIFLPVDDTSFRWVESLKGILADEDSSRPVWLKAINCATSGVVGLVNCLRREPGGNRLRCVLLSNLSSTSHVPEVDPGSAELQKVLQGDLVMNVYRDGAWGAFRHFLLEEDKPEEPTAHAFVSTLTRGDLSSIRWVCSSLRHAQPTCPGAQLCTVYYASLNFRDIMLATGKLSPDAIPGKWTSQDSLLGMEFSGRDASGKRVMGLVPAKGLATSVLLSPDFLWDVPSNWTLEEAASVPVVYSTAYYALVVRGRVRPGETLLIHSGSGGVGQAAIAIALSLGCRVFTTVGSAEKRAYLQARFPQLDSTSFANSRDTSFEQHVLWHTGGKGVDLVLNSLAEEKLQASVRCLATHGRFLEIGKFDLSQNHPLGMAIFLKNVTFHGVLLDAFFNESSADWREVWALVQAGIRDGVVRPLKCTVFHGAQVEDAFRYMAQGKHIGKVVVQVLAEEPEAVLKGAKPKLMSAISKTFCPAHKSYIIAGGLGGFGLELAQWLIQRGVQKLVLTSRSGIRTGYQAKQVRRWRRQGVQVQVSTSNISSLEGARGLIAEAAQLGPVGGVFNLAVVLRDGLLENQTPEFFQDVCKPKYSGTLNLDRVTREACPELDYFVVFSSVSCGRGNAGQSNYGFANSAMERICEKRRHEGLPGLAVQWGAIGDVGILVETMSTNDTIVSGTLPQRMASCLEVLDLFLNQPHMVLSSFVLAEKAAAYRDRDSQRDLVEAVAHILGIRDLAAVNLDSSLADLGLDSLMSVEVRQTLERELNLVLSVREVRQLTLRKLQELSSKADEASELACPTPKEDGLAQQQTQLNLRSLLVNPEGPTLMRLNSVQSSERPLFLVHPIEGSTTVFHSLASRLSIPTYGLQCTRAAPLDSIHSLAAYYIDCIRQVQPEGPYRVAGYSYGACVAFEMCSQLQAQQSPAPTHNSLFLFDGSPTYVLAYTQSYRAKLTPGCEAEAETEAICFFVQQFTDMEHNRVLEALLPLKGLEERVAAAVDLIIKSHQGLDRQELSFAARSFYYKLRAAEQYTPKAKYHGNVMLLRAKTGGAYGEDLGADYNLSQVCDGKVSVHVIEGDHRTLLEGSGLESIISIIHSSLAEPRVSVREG
structure (smiles),measurement,setting,value
OC[C@H]1O[C@@H]2O[C@H]3[C@H](O)[C@@H](O)[C@@H](O[C@H]4[C@H](O)[C@@H](O)[C@@H](O[C@H]5[C@H](O)[C@@H](O)[C@@H](O[C@H]6[C@H](O)[C@@H](O)[C@@H](O[C@H]7[C@H](O)[C@@H](O)[C@@H](O[C@H]1[C@H](O)[C@H]2O)O[C@@H]7CO)O[C@@H]6CO)O[C@@H]5CO)O[C@@H]4CO)O[C@@H]3CO,outcome,[1],inactive
same,outcome,[2],inactive
same,outcome,[3],inactive
same,outcome,[4],inactive
same,outcome,[5],inactive
same,outcome,[6],inactive
same,outcome,[7],inactive
same,AC50,[8],26.2 µM (active)
same,outcome,[9],inactive
same,outcome,[10],inactive
same,outcome,[11],inactive
same,outcome,[12],inactive
same,outcome,[13],inactive
same,outcome,[14],inactive
same,outcome,[15],inactive
same,outcome,[16],inactive
same,outcome,[17],inactive
CCc1ccc(O)c(C(C)(C)C)c1,outcome,[1],inactive
same,outcome,[2],inactive
same,outcome,[4],inactive
same,outcome,[5],inactive
same,outcome,[6],inactive
same,outcome,[7],inactive
same,AC50,[8],50 µM (active)
same,outcome,[9],inactive
same,outcome,[10],inactive
same,outcome,[11],inactive
same,outcome,[12],inactive
same,outcome,[13],inactive
same,outcome,[14],inactive
same,outcome,[15],inactive
same,outcome,[16],inactive
same,outcome,[17],inactive
Cc1ccc(S(=O)(=O)NC(=O)NN2CCCCCC2)cc1,outcome,[1],inactive
same,outcome,[2],inactive
same,outcome,[3],inactive
same,outcome,[4],inactive
same,outcome,[5],inactive
same,outcome,[6],inactive
same,outcome,[7],inactive
same,outcome,[9],inactive
same,outcome,[10],inactive
same,outcome,[11],inactive
same,outcome,[12],inactive
same,AC50,[13],20.1 µM (active)
same,outcome,[14],inactive
same,outcome,[15],inactive
same,outcome,[16],inactive
same,outcome,[17],inactive
NNC(=O)c1ccncc1,outcome,[1],inactive
same,outcome,[2],inactive
same,outcome,[3],inactive
same,outcome,[4],inactive
same,outcome,[5],inactive
same,outcome,[6],inactive
same,outcome,[7],inactive
same,AC50,[8],22 µM (active)
same,outcome,[9],inactive
same,outcome,[10],inactive
same,outcome,[11],inactive
same,outcome,[12],inactive
same,outcome,[13],inactive
same,outcome,[14],inactive
same,outcome,[15],inactive
same,outcome,[16],inactive
same,outcome,[17],inactive
O=C(O)c1cccc(C[C@@H]2COc3ccc(OCc4nc5cc(F)ccc5s4)cc3[C@@H]2O)c1,outcome,[1],inactive
same,AC50,[2],85.5 µM (active)
same,outcome,[3],inactive
same,outcome,[4],inactive
same,outcome,[5],inactive
same,AC50,[6],50 µM (active)
same,outcome,[7],inactive
same,AC50,[8],33.4 µM (active)
same,outcome,[9],inactive
same,outcome,[10],inactive
same,outcome,[11],inactive
same,outcome,[12],inactive
same,outcome,[13],inactive
same,outcome,[14],inactive
same,AC50,[15],79.3 µM (active)
same,AC50,[16],79.3 µM (active)
same,outcome,[17],inactive
OC(CCl)CCl,outcome,[1],inactive
same,outcome,[2],inactive
same,outcome,[3],inactive
same,outcome,[4],inactive
same,outcome,[5],inactive
same,outcome,[6],inactive
same,outcome,[7],inactive
same,AC50,[8],50 µM (active)
same,outcome,[9],inactive
same,outcome,[10],inactive
same,outcome,[11],inactive
same,outcome,[12],inactive
same,outcome,[13],inactive
same,outcome,[14],inactive
same,outcome,[15],inactive
same,outcome,[16],inactive
same,outcome,[17],inactive
CCCCOC(=O)c1ccccc1,outcome,[1],inactive
same,outcome,[2],inactive
same,outcome,[3],inactive
same,outcome,[4],inactive
same,outcome,[5],inactive
same,outcome,[6],inactive
same,outcome,[7],inactive
same,outcome,[8],inactive
same,outcome,[9],inactive
same,outcome,[10],inactive
same,outcome,[11],inactive
same,outcome,[12],inactive
same,outcome,[13],inactive
same,outcome,[14],inactive
same,outcome,[15],inactive
same,outcome,[16],inactive
same,outcome,[17],inactive
CCCCCCCCN(C)C,outcome,[1],inactive
same,outcome,[2],inactive
same,outcome,[3],inactive
same,outcome,[4],inactive
same,outcome,[5],inactive
same,outcome,[6],inactive
same,outcome,[7],inactive
same,outcome,[8],inactive
same,outcome,[9],inactive
same,outcome,[10],inactive
same,outcome,[11],inactive
same,outcome,[12],inactive
same,outcome,[13],inactive
same,outcome,[14],inactive
same,outcome,[15],inactive
same,outcome,[16],inactive
same,outcome,[17],inactive
